Reference: ChEMBL document CHEMBL2218924, “A broad activity screen in support of a chemogenomic map for kinase signalling research and drug discovery” (Biochem J, 2013)

These compounds were tested against T1, Mitogen-activated protein kinase kinase kinase 5 (Homo sapiens) (UniProt Q99683). Settings: at 10 µM.
T1 sequence (whole entry): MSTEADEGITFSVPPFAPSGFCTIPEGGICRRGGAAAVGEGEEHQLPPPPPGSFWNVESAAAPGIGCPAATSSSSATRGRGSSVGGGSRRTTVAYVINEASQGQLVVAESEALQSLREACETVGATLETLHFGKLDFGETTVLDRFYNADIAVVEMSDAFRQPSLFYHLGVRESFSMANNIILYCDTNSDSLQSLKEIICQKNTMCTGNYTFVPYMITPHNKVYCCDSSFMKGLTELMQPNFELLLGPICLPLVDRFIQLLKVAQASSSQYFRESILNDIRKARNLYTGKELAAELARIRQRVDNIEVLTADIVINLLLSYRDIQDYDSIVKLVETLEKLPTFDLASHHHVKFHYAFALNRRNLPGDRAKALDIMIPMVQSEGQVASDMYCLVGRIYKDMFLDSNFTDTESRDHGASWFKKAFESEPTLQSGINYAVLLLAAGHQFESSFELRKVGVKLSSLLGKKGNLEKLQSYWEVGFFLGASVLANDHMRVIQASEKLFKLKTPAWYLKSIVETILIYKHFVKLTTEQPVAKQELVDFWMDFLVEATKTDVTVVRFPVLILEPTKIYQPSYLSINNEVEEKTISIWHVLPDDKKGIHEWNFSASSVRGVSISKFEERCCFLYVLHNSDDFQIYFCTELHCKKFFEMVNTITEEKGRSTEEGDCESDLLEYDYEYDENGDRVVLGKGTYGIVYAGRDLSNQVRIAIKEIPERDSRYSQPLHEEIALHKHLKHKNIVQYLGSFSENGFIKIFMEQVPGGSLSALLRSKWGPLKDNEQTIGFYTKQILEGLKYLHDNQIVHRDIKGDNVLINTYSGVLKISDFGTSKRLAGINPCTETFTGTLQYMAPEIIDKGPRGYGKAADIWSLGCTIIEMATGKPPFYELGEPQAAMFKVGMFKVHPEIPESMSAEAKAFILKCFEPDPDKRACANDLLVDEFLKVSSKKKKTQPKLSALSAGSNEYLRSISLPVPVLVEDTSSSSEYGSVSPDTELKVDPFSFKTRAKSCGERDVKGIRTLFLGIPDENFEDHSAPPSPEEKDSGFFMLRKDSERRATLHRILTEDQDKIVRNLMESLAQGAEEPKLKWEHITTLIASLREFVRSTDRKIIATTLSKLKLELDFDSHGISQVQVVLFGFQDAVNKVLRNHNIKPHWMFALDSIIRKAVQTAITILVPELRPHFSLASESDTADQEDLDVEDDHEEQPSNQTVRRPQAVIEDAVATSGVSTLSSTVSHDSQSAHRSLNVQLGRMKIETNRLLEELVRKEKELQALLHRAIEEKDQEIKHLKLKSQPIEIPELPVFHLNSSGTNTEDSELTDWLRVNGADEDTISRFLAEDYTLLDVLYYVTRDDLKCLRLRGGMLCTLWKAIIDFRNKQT

Going from `c1cc(-c2cnn3cc(-c4ccc(OCCN5CCCCC5)cc4)cnc23)ccn1` to `C[S+]([O-])c1ccc(-c2nc(-c3ccc(F)cc3)c(-c3ccncc3)[nH]2)cc1` (stereo not given), the residual activity rises from 84% to 105%.

First: COC(=O)[C@@]1(O)C[C@H]2O[C@]1(C)n1c3ccccc3c3c4c(c5c6ccccc6n2c5c31)C(=O)NC4
Second: O=C1NC(=O)c2c1c1c3ccccc3n3c1c1c2c2ccccc2n1C1CCC3O1
The residual activity of the first is lower: 0% for the first, 60% for the second.

First: O=C1c2ccccc2-c2nc3nnnn3nc21
Second: CC(C)[C@H](CO)Nc1nc(Nc2cccc(Cl)c2)c2ncn(C(C)C)c2n1
The residual activity of the first is higher: 143% for the first, 96% for the second.

Compared with `O=[N+]([O-])/C=C/c1ccc2c(c1)OCO2`, `N/C(=N\[N+](=O)[O-])N/N=C\c1ccc(-c2cccc([N+](=O)[O-])c2)o1` is lower in residual activity: 90% for the first, 86% for the second.

Compared with `O=c1[nH]c2ccccc2n1C1CCN(Cc2ccc(-c3nc4cc5[nH]cnc5cc4nc3-c3ccccc3)cc2)CC1`, `COc1cc2ncnc(Nc3ccc(OCc4ccccc4)cc3)c2cc1OC` is lower in residual activity: 96% for the first, 92% for the second.

Compared with `COc1cc(OC)c(/C=C2\C(=O)Nc3ccccc32)c(OC)c1`, `COc1ccc2c(c1)/C(=C/c1cnc[nH]1)C(=O)N2` is lower in residual activity: 90% for the first, 41% for the second.

Compared with `CCn1cnc2c(Nc3cccc(Cl)c3)nc(N[C@@H]3CCCC[C@@H]3N)nc21`, `O=C1Nc2ccc3ncsc3c2/C1=C/c1c[nH]cn1` is lower in residual activity: 89% for the first, 7% for the second.

Compound `CC(C)(C)c1cc(C=C(C#N)C#N)cc(Br)c1O` has a residual activity of 109%.
